# Measured values as given in ChEMBL document CHEMBL2218924, “A broad activity screen in support of a chemogenomic map for kinase signalling research and drug discovery” (Biochem J, 2013).
# Columns and labels:
# [1] = target: T1, Mitogen-activated protein kinase kinase kinase 5 (Homo sapiens) (UniProt Q99683); conditions: at 10 µM
# T1 sequence (whole entry): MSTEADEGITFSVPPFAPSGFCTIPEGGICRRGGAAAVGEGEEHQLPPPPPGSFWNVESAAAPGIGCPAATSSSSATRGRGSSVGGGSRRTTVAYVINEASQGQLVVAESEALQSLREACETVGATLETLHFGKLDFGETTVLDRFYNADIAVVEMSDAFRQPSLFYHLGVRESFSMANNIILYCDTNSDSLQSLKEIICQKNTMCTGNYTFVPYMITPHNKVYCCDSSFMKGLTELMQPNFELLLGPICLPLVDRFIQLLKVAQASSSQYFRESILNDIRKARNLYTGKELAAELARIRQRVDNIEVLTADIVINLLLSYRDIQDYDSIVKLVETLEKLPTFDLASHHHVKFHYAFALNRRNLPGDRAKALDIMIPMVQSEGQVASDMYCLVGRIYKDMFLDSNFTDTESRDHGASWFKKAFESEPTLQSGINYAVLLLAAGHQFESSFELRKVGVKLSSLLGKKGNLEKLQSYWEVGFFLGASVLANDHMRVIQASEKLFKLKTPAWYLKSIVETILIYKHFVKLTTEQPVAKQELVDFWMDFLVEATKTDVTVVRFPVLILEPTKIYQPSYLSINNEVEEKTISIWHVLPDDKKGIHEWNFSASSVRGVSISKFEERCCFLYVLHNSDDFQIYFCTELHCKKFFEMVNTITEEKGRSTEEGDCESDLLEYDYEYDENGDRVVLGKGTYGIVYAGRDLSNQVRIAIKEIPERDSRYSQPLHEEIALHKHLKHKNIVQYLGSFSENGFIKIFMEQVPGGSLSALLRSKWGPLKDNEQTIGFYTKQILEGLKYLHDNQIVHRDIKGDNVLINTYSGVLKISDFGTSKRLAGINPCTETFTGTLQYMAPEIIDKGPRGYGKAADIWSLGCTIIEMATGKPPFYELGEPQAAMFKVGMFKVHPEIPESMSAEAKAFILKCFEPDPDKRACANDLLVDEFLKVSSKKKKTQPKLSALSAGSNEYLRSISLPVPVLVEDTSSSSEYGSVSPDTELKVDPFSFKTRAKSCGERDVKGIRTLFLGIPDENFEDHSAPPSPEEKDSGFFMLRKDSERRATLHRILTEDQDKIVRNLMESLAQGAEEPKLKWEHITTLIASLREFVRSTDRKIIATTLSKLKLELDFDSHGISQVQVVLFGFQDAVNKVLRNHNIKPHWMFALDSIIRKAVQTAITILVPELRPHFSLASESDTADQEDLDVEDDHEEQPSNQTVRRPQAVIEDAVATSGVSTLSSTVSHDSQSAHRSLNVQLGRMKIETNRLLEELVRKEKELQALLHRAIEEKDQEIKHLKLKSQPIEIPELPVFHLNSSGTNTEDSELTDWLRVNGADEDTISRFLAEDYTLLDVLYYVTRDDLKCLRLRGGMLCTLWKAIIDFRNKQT
# [2] = target: Tyrosine-protein kinase ABL1 (Homo sapiens) (UniProt P00519); conditions: at 1 µM
# Chain of Tyrosine-protein kinase ABL1 (Homo sapiens) (P00519 whole entry): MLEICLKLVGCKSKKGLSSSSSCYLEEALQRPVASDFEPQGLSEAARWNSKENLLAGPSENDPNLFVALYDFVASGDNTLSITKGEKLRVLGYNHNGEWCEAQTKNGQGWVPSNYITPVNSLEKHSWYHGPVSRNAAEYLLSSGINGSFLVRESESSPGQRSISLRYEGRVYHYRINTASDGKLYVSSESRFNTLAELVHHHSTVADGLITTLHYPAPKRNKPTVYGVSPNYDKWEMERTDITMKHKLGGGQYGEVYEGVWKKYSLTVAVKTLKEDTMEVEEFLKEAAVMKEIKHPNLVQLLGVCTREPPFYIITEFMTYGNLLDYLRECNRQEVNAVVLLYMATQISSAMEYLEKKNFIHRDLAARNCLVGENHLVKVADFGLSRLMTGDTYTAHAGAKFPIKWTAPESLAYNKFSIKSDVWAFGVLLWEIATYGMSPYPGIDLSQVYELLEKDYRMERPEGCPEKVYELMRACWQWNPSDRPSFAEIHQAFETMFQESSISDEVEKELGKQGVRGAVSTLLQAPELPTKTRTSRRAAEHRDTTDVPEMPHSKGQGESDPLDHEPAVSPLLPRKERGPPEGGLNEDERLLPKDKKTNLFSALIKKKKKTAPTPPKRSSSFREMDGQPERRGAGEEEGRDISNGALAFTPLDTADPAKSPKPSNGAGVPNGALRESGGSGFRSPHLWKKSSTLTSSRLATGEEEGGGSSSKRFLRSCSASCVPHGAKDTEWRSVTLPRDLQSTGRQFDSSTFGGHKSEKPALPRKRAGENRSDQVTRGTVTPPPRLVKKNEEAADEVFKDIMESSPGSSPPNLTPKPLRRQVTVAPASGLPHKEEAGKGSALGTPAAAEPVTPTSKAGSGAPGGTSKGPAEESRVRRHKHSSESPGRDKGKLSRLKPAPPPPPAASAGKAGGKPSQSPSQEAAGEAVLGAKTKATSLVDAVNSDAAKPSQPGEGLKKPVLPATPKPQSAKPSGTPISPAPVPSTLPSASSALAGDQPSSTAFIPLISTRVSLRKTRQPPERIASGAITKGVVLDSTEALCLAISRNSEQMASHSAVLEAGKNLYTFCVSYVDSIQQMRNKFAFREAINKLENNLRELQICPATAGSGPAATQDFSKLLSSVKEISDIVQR
# [3] = target: Tyrosine-protein kinase ABL1 (Homo sapiens) (UniProt P00519); conditions: at 10 µM
# [4] = target: Tyrosine-protein kinase ABL2 (Homo sapiens) (UniProt P42684); conditions: at 1 µM
# Chain of Tyrosine-protein kinase ABL2 (Homo sapiens) (P42684 whole entry): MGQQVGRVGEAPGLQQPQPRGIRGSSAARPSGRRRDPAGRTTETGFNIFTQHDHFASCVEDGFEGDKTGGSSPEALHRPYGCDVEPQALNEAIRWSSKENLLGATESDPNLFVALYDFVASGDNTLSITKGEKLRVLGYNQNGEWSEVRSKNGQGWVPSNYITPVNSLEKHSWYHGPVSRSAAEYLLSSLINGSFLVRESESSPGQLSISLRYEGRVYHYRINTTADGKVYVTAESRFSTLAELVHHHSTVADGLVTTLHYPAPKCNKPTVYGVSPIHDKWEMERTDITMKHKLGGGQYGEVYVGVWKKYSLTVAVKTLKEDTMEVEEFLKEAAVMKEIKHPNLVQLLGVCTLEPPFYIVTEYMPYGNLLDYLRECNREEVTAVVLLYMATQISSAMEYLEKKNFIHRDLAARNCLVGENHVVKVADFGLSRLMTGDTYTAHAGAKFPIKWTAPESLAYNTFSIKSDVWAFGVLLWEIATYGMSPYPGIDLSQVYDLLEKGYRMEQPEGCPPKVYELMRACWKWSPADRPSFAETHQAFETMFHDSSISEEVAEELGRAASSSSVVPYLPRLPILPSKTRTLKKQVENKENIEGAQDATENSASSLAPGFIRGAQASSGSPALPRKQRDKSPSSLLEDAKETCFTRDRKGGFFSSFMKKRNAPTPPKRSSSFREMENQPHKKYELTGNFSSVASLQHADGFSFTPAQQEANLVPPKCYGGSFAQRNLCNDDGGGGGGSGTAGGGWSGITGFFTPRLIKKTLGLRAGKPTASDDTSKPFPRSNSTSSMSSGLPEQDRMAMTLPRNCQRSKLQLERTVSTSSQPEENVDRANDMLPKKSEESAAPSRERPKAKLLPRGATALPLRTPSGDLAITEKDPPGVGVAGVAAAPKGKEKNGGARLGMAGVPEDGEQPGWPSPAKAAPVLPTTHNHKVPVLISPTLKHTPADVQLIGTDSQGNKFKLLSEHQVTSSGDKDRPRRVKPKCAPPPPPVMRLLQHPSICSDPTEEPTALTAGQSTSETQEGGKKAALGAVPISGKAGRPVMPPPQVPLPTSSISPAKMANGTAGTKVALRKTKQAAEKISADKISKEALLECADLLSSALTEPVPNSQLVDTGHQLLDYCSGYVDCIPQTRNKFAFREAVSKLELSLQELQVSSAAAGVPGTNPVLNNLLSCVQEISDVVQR
# [5] = target: Tyrosine-protein kinase ABL2 (Homo sapiens) (UniProt P42684); conditions: at 10 µM
# [6] = target: T2, Aurora kinase A (Homo sapiens) (UniProt O14965); conditions: at 1 µM
# T2 sequence (whole entry): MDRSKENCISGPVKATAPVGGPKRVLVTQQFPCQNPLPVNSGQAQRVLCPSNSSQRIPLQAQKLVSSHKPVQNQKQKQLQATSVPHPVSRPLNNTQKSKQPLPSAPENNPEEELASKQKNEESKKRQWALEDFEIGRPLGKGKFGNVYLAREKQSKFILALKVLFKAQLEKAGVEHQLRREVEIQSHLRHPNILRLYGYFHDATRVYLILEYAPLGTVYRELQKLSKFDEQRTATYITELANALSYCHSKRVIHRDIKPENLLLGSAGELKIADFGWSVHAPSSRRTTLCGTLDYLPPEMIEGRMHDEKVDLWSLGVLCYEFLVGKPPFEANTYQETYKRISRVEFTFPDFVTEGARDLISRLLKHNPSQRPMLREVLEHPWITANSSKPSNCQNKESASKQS
# [7] = target: T2, Aurora kinase A (Homo sapiens); conditions: at 10 µM
# [8] = target: Aurora kinase B (Homo sapiens) (UniProt Q96GD4); conditions: at 1 µM
# Chain of Aurora kinase B (Homo sapiens) (Q96GD4 whole entry): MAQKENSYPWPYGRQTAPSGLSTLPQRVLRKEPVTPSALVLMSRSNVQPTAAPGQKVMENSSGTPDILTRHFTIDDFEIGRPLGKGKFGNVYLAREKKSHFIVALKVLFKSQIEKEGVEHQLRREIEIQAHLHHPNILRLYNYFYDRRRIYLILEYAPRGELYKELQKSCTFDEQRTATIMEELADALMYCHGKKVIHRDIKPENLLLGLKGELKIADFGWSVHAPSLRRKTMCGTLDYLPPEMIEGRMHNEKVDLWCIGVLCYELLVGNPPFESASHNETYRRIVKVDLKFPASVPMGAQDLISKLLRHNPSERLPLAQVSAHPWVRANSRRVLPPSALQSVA
# [9] = target: Aurora kinase B (Homo sapiens) (UniProt Q96GD4); conditions: at 10 µM
# [10] = target: T3, Aurora kinase C (Homo sapiens) (UniProt Q9UQB9); conditions: at 1 µM
# T3 sequence (whole entry): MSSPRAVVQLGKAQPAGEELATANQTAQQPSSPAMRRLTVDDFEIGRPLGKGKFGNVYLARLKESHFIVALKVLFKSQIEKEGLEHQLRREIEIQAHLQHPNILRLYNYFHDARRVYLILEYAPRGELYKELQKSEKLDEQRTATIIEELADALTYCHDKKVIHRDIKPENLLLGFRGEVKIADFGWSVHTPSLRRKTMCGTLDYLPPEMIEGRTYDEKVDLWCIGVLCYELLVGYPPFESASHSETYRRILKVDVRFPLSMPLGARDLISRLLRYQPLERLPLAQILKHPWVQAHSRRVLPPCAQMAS
# [11] = target: T3, Aurora kinase C (Homo sapiens); conditions: at 10 µM
# [12] = target: Tyrosine-protein kinase receptor UFO (Homo sapiens) (UniProt P30530); conditions: at 1 µM
# [13] = target: Tyrosine-protein kinase receptor UFO (Homo sapiens) (UniProt P30530); conditions: at 10 µM
# [14] = target: Protein-tyrosine kinase 6 (Homo sapiens) (UniProt Q13882); conditions: at 1 µM
# Chain of Protein-tyrosine kinase 6 (Homo sapiens) (Q13882 whole entry, looked up): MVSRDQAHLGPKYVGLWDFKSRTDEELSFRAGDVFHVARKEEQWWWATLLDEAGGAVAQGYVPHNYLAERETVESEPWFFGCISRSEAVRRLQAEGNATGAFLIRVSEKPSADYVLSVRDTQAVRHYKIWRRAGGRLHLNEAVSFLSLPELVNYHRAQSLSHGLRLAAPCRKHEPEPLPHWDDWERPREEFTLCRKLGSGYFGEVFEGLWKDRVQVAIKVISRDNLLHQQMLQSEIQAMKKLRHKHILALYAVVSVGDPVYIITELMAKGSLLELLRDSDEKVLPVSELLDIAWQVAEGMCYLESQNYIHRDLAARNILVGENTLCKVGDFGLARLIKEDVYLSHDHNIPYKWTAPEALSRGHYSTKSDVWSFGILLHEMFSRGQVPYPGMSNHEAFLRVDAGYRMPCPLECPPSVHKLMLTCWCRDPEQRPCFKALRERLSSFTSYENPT
# [15] = target: Protein-tyrosine kinase 6 (Homo sapiens) (UniProt Q13882); conditions: at 10 µM
# [16] = target: Tyrosine-protein kinase BTK (Homo sapiens) (UniProt Q06187); conditions: at 1 µM
# Chain of Tyrosine-protein kinase BTK (Homo sapiens) (Q06187 whole entry): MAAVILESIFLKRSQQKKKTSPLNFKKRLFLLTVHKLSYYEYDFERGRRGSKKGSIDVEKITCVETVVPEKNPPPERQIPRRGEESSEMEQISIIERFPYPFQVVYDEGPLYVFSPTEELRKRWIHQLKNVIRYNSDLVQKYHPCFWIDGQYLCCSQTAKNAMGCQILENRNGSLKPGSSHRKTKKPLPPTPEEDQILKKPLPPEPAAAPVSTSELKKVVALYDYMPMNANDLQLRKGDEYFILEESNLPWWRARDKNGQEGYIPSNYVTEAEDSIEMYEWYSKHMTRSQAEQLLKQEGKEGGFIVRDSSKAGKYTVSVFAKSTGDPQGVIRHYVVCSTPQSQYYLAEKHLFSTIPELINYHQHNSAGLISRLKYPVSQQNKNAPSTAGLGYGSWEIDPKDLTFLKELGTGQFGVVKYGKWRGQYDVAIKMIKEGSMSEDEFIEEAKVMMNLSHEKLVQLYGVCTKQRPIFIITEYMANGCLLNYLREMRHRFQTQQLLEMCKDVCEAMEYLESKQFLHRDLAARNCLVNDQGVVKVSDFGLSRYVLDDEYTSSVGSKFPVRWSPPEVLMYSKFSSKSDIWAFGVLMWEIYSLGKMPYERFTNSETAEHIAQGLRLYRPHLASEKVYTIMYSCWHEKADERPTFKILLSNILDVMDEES
# [17] = target: Tyrosine-protein kinase BTK (Homo sapiens) (UniProt Q06187); conditions: at 10 µM
# [18] = target: Tyrosine-protein kinase Blk (Homo sapiens) (UniProt P51451); conditions: at 1 µM
# Chain of Tyrosine-protein kinase Blk (Homo sapiens) (P51451 2-505 limits assumed): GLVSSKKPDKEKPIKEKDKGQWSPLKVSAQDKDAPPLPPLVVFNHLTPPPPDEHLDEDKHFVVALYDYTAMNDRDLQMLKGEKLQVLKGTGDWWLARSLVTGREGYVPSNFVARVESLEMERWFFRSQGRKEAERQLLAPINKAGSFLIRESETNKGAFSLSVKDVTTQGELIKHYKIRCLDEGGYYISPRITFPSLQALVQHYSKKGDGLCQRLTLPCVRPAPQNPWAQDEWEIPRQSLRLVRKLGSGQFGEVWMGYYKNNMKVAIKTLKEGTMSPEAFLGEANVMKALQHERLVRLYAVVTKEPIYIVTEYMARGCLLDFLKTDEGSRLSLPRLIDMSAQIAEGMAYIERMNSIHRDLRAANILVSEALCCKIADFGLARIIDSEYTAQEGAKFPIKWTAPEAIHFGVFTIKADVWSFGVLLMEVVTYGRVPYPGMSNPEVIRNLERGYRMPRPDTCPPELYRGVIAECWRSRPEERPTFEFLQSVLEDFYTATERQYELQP
# [19] = target: Tyrosine-protein kinase Blk (Homo sapiens) (UniProt P51451); conditions: at 10 µM
smiles,measurement,setting,value
COc1cc2nccc(Oc3ccc(NC(=S)NC(=O)c4ccccc4C)cc3)c2cc1OC,residual activity,[1],77%
same,residual activity,[2],22%
same,residual activity,[3],9%
same,residual activity,[4],50%
same,residual activity,[5],18%
same,residual activity,[6],0%
same,residual activity,[7],1%
same,residual activity,[8],2%
same,residual activity,[9],-1%
same,residual activity,[10],13%
same,residual activity,[11],1%
same,residual activity,[12],11%
same,residual activity,[13],8%
same,residual activity,[14],22%
same,residual activity,[15],11%
same,residual activity,[16],17%
same,residual activity,[17],2%
same,residual activity,[18],0%
same,residual activity,[19],0%
CC(C)[C@H](CO)Nc1nc(Nc2cc(N)cc(Cl)c2)c2ncn(C(C)C)c2n1,residual activity,[2],75%
same,residual activity,[3],15%
same,residual activity,[4],62%
same,residual activity,[5],8%
same,residual activity,[6],70%
same,residual activity,[7],47%
same,residual activity,[8],14%
same,residual activity,[9],2%
same,residual activity,[10],91%
same,residual activity,[11],52%
same,residual activity,[12],80%
same,residual activity,[13],20%
same,residual activity,[14],96%
same,residual activity,[15],83%
same,residual activity,[16],48%
same,residual activity,[17],5%
O=C1Cc2c([nH]c3ccc([N+](=O)[O-])cc23)-c2ccccc2N1,residual activity,[1],105%
same,residual activity,[2],47%
same,residual activity,[4],81%
same,residual activity,[5],76%
same,residual activity,[7],105%
same,residual activity,[8],48%
same,residual activity,[9],22%
same,residual activity,[14],111%
same,residual activity,[15],107%
same,residual activity,[18],29%
same,residual activity,[19],33%
NC(=O)c1ccc(-c2nc(-c3ccc4c(c3)OCCO4)c(-c3ccccn3)[nH]2)cc1,residual activity,[1],96%
same,residual activity,[3],92%
same,residual activity,[5],83%
same,residual activity,[8],89%
same,residual activity,[9],70%
same,residual activity,[10],84%
same,residual activity,[11],90%
same,residual activity,[12],77%
same,residual activity,[13],85%
same,residual activity,[18],88%
same,residual activity,[19],85%
N#Cc1c(NC(=O)c2cccc3ccccc23)sc2c1CCCC2,residual activity,[1],80%
same,residual activity,[6],92%
same,residual activity,[8],69%
same,residual activity,[9],69%
same,residual activity,[10],98%
same,residual activity,[11],97%
same,residual activity,[12],96%
same,residual activity,[13],79%
same,residual activity,[19],97%
Nc1nc(Nc2ccc(S(N)(=O)=O)cc2)nn1C(=O)c1c(F)cccc1F,residual activity,[1],46%
same,residual activity,[4],34%
same,residual activity,[5],8%
same,residual activity,[10],6%
same,residual activity,[11],1%
same,residual activity,[12],56%
same,residual activity,[13],13%
same,residual activity,[14],106%
same,residual activity,[15],74%
same,residual activity,[18],74%
same,residual activity,[19],9%
O=S(=O)(c1cccc2cnccc12)N1CCCNCC1,residual activity,[5],80%
same,residual activity,[11],59%
CCOC(=O)c1c(C)[nH]c(/C=C2\C(=O)Nc3ccccc32)c1C,residual activity,[8],74%
same,residual activity,[9],61%
same,residual activity,[12],84%
same,residual activity,[13],81%
same,residual activity,[18],89%
same,residual activity,[19],57%
N#C/C(=C\c1ccc(O)c(O)c1)C(=O)NCc1ccccc1,residual activity,[13],77%
same,residual activity,[18],104%
O=S(=O)(NCCNC/C=C/c1ccc(Br)cc1)c1cccc2cnccc12,residual activity,[8],43%
same,residual activity,[9],8%
same,residual activity,[10],80%
same,residual activity,[11],22%
same,residual activity,[19],76%
Cc1cc(C)c(/C=C2\C(=O)Nc3ccccc32)[nH]1,residual activity,[8],6%
same,residual activity,[9],0%
same,residual activity,[12],31%
same,residual activity,[13],21%
same,residual activity,[14],103%
same,residual activity,[15],104%
same,residual activity,[18],65%
same,residual activity,[19],32%
O=C(Nc1nc2ccccc2n1CCN1CCOCC1)c1cccc([N+](=O)[O-])c1,residual activity,[1],110%
same,residual activity,[4],100%
same,residual activity,[6],101%
same,residual activity,[7],103%
same,residual activity,[8],100%
same,residual activity,[9],40%
same,residual activity,[12],75%
same,residual activity,[13],78%
same,residual activity,[16],100%
same,residual activity,[17],109%
same,residual activity,[18],111%
same,residual activity,[19],100%
O=C1Nc2ccccc2/C1=C\c1c(Cl)[nH]c2ccccc12,residual activity,[1],70%
same,residual activity,[9],59%
same,residual activity,[13],58%
same,residual activity,[15],54%
same,residual activity,[17],80%
CCCC(=O)Oc1ccc2[nH]c(C(=O)c3cc4ccccc4[nH]3)cc2c1,residual activity,[2],102%
same,residual activity,[3],96%
same,residual activity,[6],71%
same,residual activity,[8],124%
same,residual activity,[9],47%
same,residual activity,[10],104%
same,residual activity,[11],84%
same,residual activity,[12],81%
same,residual activity,[13],80%
same,residual activity,[14],101%
same,residual activity,[15],107%
same,residual activity,[16],94%
same,residual activity,[18],70%
same,residual activity,[19],64%
COc1ccc(COc2ccc(Cc3cnc(N)nc3N)cc2OC)cc1,residual activity,[3],117%
same,residual activity,[6],108%
same,residual activity,[7],111%
same,residual activity,[8],110%
same,residual activity,[9],76%
same,residual activity,[12],80%
same,residual activity,[13],74%
same,residual activity,[19],98%
Oc1cccc(-c2nc(N3CCOCC3)c3oc4ncccc4c3n2)c1,residual activity,[9],92%
same,residual activity,[13],86%
Fc1ccc(-c2nc3n(c2-c2ccncc2)CCS3)cc1,residual activity,[1],83%
same,residual activity,[4],96%
same,residual activity,[5],77%
same,residual activity,[10],98%
same,residual activity,[11],95%
same,residual activity,[16],100%
same,residual activity,[17],98%
